System: Vero E6 infected with SARS-CoV-2
Assay: inhibition of SARS-CoV-2 cytopathic effect; higher = more antiviral protection, active = above 15
Conditions: 48 h

Measured: inhibition of SARS-CoV-2 cytopathic effect

O=c1c2ccccc2nc2n1CCc1c-2[nH]c2ccccc12 [rutaecarpine]
inactive: 1 nM -1.97% | 8.33 nM 0.36% | 100 nM -0.87% | 833.33 nM 0.6% | 10000 nM -0.59%

N#Cc1ccc(NCCNCC(=O)N2CCC[C@H]2C#N)nc1
inactive: 1 nM 0.59% | 8.33 nM 2.4% | 100 nM -0.06% | 833.33 nM 3.35% | 10000 nM 2.5%

Oc1cc(O)c(Cl)cn1 [gimeracil]
inactive: 1 nM -0.94% | 8.33 nM 0.32% | 100 nM -0.13% | 833.33 nM -0.16% | 10000 nM 1.36%

CCOC(=O)c1ccc(N(C)c2csc(-c3ccccc3)n2)cc1 [neuropathiazol]
inactive: 1 nM -0.18% | 8.33 nM 1.78% | 100 nM 0.85% | 833.33 nM 2.12% | 10000 nM 2.67%

N#CC(c1ccccc1)(c1ccccc1)c1ccccc1Cl
inactive: 1 nM 2.09% | 8.33 nM 1.23% | 100 nM 3.05% | 833.33 nM 3.49% | 10000 nM 3.88%

COc1cc(Nc2ncc3c(n2)-c2ccc(Cl)cc2C(c2c(F)cccc2OC)=NC3)ccc1C(=O)O [alisertib]
inactive: 1 nM -2.11% | 8.33 nM 0.41% | 100 nM -2.08% | 833.33 nM 0.49% | 10000 nM -5.87%

Nc1ccncc1N [amifampridine]
inactive: 1 nM -1.81% | 8.33 nM -1.46% | 100 nM -2.67% | 833.33 nM -3.34% | 10000 nM -5.61%

O[C@H]1[C@H]2[C@H](O)CCCN2C[C@H]1O [swainsonine]
inactive: 1 nM -4.09% | 8.33 nM 2.85% | 100 nM 1.87% | 833.33 nM -1.43% | 10000 nM -5.03%

O=C(NCCCCN1CCN(c2cccc(Cl)c2Cl)CC1)c1ccc2c(c1)Cc1ccccc1-2
inactive: 1 nM 0.39% | 8.33 nM 2.85% | 100 nM -2.31% | 833.33 nM -1.17% | 10000 nM -3.44%

CN1CCN(c2c(F)cc3c(=O)c(C(=O)O)cn(CCF)c3c2F)CC1 [fleroxacin]
inactive: 1 nM -1.94% | 8.33 nM -0.15% | 100 nM 1.24% | 833.33 nM 0.81% | 10000 nM -1.08%

CCN(CC)Cc1cc(Nc2ccnc3cc(Cl)ccc23)ccc1O [amodiaquine]
active: 10000 nM 44.7%
inactive: 1 nM 3.02% | 8.33 nM 3.97% | 100 nM 0.97% | 833.33 nM -1.05%

C/C=C1\NC(=O)[C@H]2CSSCC/C=C/[C@H](CC(=O)N[C@H](C(C)C)C(=O)N2)OC(=O)[C@H](C(C)C)NC1=O [romidepsin]
inactive: 1 nM -1.04% | 8.33 nM 0.79% | 100 nM -0.75% | 833.33 nM -16.6% | 10000 nM -18%

CC1(C)CC[C@]2(C(=O)O)CC[C@]3(C)C(=CC[C@@H]4[C@@]5(C)CC[C@H](O)C(C)(C)[C@@H]5CC[C@]43C)[C@@H]2C1 [oleanolic-acid]
inactive: 1 nM -0.65% | 8.33 nM -0.09% | 100 nM 0.47% | 833.33 nM -0.94% | 10000 nM -0.53%

NCC(=O)Nc1ccc(-n2nc(C(F)(F)F)cc2-c2ccc3c(ccc4ccccc43)c2)cc1
inactive: 1 nM -0.05% | 8.33 nM 2.22% | 100 nM 2.09% | 833.33 nM -1.2% | 10000 nM -3.56%

OCCNCCCOc1cccc(Cl)c1Cl
inactive: 1 nM 1.41% | 8.33 nM 0.45% | 100 nM 1.26% | 833.33 nM 0.42% | 10000 nM -19.6%

C[C@]12C=CC(=O)C=C1CC[C@@H]1[C@@H]2CC[C@]2(C)OC(=O)CC[C@@H]12 [Testolactone]
inactive: 1 nM -1.05% | 8.33 nM -0.81% | 100 nM -0.43% | 833.33 nM -1.59% | 10000 nM 11.2%

OC(c1cc(C(F)(F)F)nc2c(C(F)(F)F)cccc12)C1CCCCN1 (stereo not given) [mefloquine]
active: 10000 nM 73.3%
inactive: 1 nM -1.64% | 8.33 nM 0.59% | 100 nM -0.03% | 833.33 nM -3.31%

c1cc2c(c(N3CCNCC3)c1)OCCO2 [eltoprazine]
inactive: 1 nM 3.51% | 8.33 nM 2.36% | 100 nM 2.47% | 833.33 nM -1.11% | 10000 nM -4.55%

CC(C)C[C@H](NC(=O)OCc1ccccc1)C(=O)N[C@@H](C[C@@H]1CCNC1=O)C(O)S(=O)(=O)O (stereo not given in full) [GC376 sodium]
inactive: 1 nM 0.45% | 8.33 nM -0.81% | 100 nM 0.28% | 833.33 nM -0.83%
active: 10000 nM 70.6%

COc1cc(OC)c(OC)cc1C=O [asaraldehyde]
inactive: 1 nM -1.46% | 8.33 nM -1.92% | 100 nM -1.24% | 833.33 nM -1.97% | 10000 nM 0.07%

CO[C@@H]1COCC[C@@H]1N[C@@H]1CC[C@@](C(=O)N2CCc3ncc(C(F)(F)F)cc3C2)(C(C)C)C1
inactive: 1 nM 0.39% | 8.33 nM -0.35% | 100 nM 0.03% | 833.33 nM -0.05% | 10000 nM -5.58%

Nc1nc(OCc2ccccc2)c2nc[nH]c2n1 [O6-benzylguanine]
inactive: 1 nM 2.66% | 8.33 nM 2.87% | 100 nM -5.93% | 833.33 nM -3.87% | 10000 nM -1.55%

N#Cc1ccc(Cn2cncc2CN2CCN(c3cccc(Cl)c3)C(=O)C2)cc1
inactive: 1 nM 3.21% | 8.33 nM 3.01% | 100 nM 0.11% | 833.33 nM -2.48% | 10000 nM -1.12%

Cn1nc(-c2cccc(F)c2)n(C)c1=S [suritozole]
inactive: 1 nM 3.45% | 8.33 nM 1.68% | 100 nM 1.49% | 833.33 nM 1.52% | 10000 nM 1.85%

O=C(O)c1ccc(CN2CCC(CN[C@@H]3C[C@H]3c3ccccc3)CC2)cc1
inactive: 1 nM 0.72% | 8.33 nM 1.52% | 100 nM 1.24% | 833.33 nM 3.6% | 10000 nM 2.94%

NCCCS(=O)(=O)O [tramiprosate]
inactive: 1 nM 2.5% | 8.33 nM 3.61% | 100 nM 3.29% | 833.33 nM 3.22% | 10000 nM 2.51%

NS(=O)(=O)c1cc2c(cc1Cl)NCNS2(=O)=O [hydrochlorothiazide]
inactive: 1 nM 3.33% | 8.33 nM 0.33% | 100 nM 0.49% | 833.33 nM 0.84% | 10000 nM -1.16%

COc1ccc(Cl)cc1[C@]1(F)C(=O)Nc2cc(C(F)(F)F)ccc21 [flindokalner]
inactive: 1 nM 2.54% | 8.33 nM 0% | 100 nM -1.3% | 833.33 nM 1.03% | 10000 nM -0.62%

NC(=O)N1c2ccccc2C=Cc2ccccc21 [carbamazepine]
inactive: 1 nM -2.53% | 8.33 nM -2.53% | 100 nM -0.42% | 833.33 nM -3.09% | 10000 nM -3.17%

Cn1cc(C(=O)C(=O)N[C@H]2CN3CCC2CC3)c2ccccc21
inactive: 1 nM 0.78% | 8.33 nM 1.33% | 100 nM 0.72% | 833.33 nM -1.49% | 10000 nM 1.51%

CCCCCCCCCCCCCCCc1cccc(OCC(=O)NCCO)c1
inactive: 1 nM -0.98% | 8.33 nM -2.66% | 100 nM -0.69% | 833.33 nM 1.46% | 10000 nM -1.78%

c1cncc(CN2CCC(n3ncc4c(N5CCOCC5)nc(-c5ccc6[nH]ccc6c5)nc43)CC2)c1
inactive: 1 nM 1.62% | 8.33 nM 0.29% | 100 nM 2.14% | 833.33 nM 12.2%
active: 10000 nM 17.7%

CC(C)(C)C(=O)NCCCC(=O)O [pivagabine]
inactive: 1 nM 0.01% | 8.33 nM -1.15% | 100 nM -1.01% | 833.33 nM 0.86% | 10000 nM -0.03%

Cc1cccc(C)c1NC(=O)c1ccccc1C(=O)O [ftaxilide]
inactive: 1 nM -0.49% | 8.33 nM 0.92% | 100 nM -1.2% | 833.33 nM 0.63% | 10000 nM 1.39%

Cn1c(=O)c2c(ncn2CC(=O)Nc2ccc(-c3ccccc3)nn2)n(C)c1=O
inactive: 1 nM 2.25% | 8.33 nM 0.06% | 100 nM 1.35% | 833.33 nM 4.8% | 10000 nM 7.55%

C=C1/C(=C\C=C2/CCC[C@]3(C)[C@@H]([C@H](C)CCCC(O)(C(F)(F)F)C(F)(F)F)CC[C@@H]23)C[C@@H](O)C[C@@H]1O [falecalcitriol]
inactive: 1 nM -0.53% | 8.33 nM 0.41% | 100 nM -1.28% | 833.33 nM 0.88% | 10000 nM -2.37%

C=CC(=O)O [acrylate]
inactive: 1 nM 0.49% | 8.33 nM -3.42% | 100 nM -3.82% | 833.33 nM 4.25% | 10000 nM -1.97%

CCN(CC)C(=S)SSC(=S)N(CC)CC [disulfiram]
active: 833.33 nM 26.5%
inactive: 1 nM 1.63% | 8.33 nM 1.79% | 100 nM 1.68% | 10000 nM 13.2%

CN/C(=N\CCSCc1nc[nH]c1C)NC#N [cimetidine]
inactive: 1 nM 0.42% | 8.33 nM -1.81% | 100 nM -0.46% | 833.33 nM 2.3% | 10000 nM -1.84%

CC(=O)O[C@H]1Cc2ccccc2N(C(N)=O)c2ccccc21 [eslicarbazepine-acetate]
inactive: 1 nM 3.04% | 8.33 nM -0.54% | 100 nM 1.48% | 833.33 nM 0.03% | 10000 nM 1.45%

OCCN1CCN(CC/C=C2/c3ccccc3Sc3ccc(C(F)(F)F)cc32)CC1 [flupentixol]
inactive: 1 nM -4.51% | 8.33 nM 0.12% | 100 nM -2.01% | 833.33 nM -0.29% | 10000 nM 0.08%

Source: the supplement of paper PMC13380429
